Results filed as inconclusive are left out. Calls of active or inactive are those of the source. The call rests on the fitted dose curve.
Legend:
[1] = Primary qHTS for inhibitors of SARS-S pseudo-typed particle cell entry (AID 1479145); settings: SARS-S pseudotyped particle cell entry, luciferase reporter; series mostly up to 57.1 µM; further: nearly all actives have a fitted effect of over 45% in size
[2] = Primary qHTS for Huh7 cytotoxicity: counterscreen for inhibitors of MERS-S pseudotyped particle cell entry (AID 1479147); settings: cell viability read-out; series mostly up to 57.1 µM
[3] = Primary qHTS for inhibitors of MERS-S pseudo-typed particle cell entry (AID 1479149); settings: MERS-S pseudotyped particle entry, luciferase; series mostly up to 57.1 µM; further: nearly all actives have a fitted effect of over 60% in size
[4] = Primary qHTS for Vero E6 cytotoxicity: counterscreen for inhibitors of SARS-S pseudo-typed particle cell entry (AID 1479150); settings: cell viability; series mostly up to 57.1 µM

Measured: Potency

C#C[C@]1(O)CC[C@H]2[C@@H]3CCC4=CC(=O)CC[C@@H]4[C@H]3CC[C@@]21C
inactive: [1] | [2] | [3] | [4]

Nc1nc2ncc(CNc3ccc(C(=O)N[C@@H](CCC(=O)O)C(=O)O)cc3)nc2c(=O)[nH]1
inactive: [1] | [2] | [3] | [4]

NCCNC(=O)c1ccc(Cl)cn1
inactive: [1] | [2] | [3] | [4]

CO/N=C(/C(=O)N[C@@H]1C(=O)N2C(C(=O)O)=C(Cn3nnc(C)n3)CS[C@H]12)c1csc(N)n1
inactive: [1] | [2] | [3] | [4]

O=C1OC2(c3ccccc31)c1cc(I)c(O)c(I)c1Oc1c2cc(I)c(O)c1I
inactive: [1] | [2] | [3] | [4]

NC(CSCC(=O)O)C(=O)O (stereo not given)
inactive: [1] | [2] | [3] | [4]

CCOC(=O)[C@H](CCc1ccccc1)N[C@H]1CS[C@H](c2cccs2)CN(CC(=O)O)C1=O
inactive: [1] | [2] | [3] | [4]

C[C@]12CC[C@@H]3c4ccc(O)cc4CC[C@H]3[C@@H]1CC[C@@H]2OC(=O)CCC1CCCC1
inactive: [1] | [2] | [3] | [4]

C/C(=C(\CCOP(=O)(O)O)SC(=O)c1ccccc1)N(C=O)Cc1cnc(C)nc1N
inactive: [1] inactive [at 5.34 µM] | [2] inactive [at 5.34 µM] | [3] inactive [at 5.34 µM] | [4] inactive [at 5.34 µM]

Cc1nnc(C(=O)NC(C)(C)c2nc(C(=O)NCc3ccc(F)cc3)c(O)c(=O)n2C)o1
inactive: [1] | [2] | [3] | [4]

From PubChem BioAssay (NCATS)
